Only some compounds are listed: those with a hit (about 1.9% of all), similar ones and a draw of the others.
VLA-4 allo ag: enhancers of LDV-FITC binding to VLA-4 integrin, primary screen, Jurkat cells, flow cytometry. Integrin alpha-4 (Homo sapiens), P13612. activation, % at 10 µM (by protocol). 24,000 tested, under 10 active;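 active means fluorescent ligand binding to cells raised by more than 40% of the manganese-induced maximum; inconclusive means compound's own fluorescence above 85% of the ligand control signal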;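 further: 0% = ligand binding without compound and 100% = manganese-stimulated maximal binding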
FPRL1 binder: human FPRL1 ligands by binding competition, primary screen, cell-based, FPR counter-screen, flow cytometry | N-formyl peptide receptor 2 (Homo sapiens), P25090 | FPRL1-expressing cells, fluorescent ligand binding inhibition | inhibition, % (concentration not given with the values) | 24,000 tested, 0.3% active | AID 441, 2006;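 further: 0% = buffer alone and 100% = receptor blocker peptide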
Target sequence (P25090 whole entry, looked up): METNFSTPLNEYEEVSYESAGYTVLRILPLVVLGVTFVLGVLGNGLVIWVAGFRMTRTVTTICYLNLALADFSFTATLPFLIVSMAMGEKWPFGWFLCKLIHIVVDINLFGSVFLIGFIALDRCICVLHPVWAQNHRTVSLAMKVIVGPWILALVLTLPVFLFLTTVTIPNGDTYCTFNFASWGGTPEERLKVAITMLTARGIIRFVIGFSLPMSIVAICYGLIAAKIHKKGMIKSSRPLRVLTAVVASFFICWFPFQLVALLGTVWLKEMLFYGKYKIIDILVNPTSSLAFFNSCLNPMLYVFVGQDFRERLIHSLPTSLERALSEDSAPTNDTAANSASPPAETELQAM
Autofluor Jurkat: compound autofluorescence on Jurkat cells, primary screen, artefact control for VLA-4 allosteric ligand project, cell-based, flow cytometry | hits give high values; 1 = vehicle-only cell background | 24,000 tested, 0.61% active | fluorescence ratio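 (tested at 10 µM compound in the well)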 | AID 576, 2007;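 active means fluorescence ratio above 2.44, which is 1 plus 3 SD of all ratios; inconclusive means signal too bright to measure linearly, ratio around 10 or more; inactive means fluorescence ratio below 2.44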;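 further: green fluorescence of cells measured with 488 nm excitation and 530 nm emission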
VLA-4 antagonist: inhibitors of LDV-FITC binding to Mn2+-activated VLA-4, primary screen, Jurkat cells | LDV-FITC binding with Mn2+, flow cytometry; 100% = Mn2+-driven binding gain fully reversed | AID 529, 2006 | Integrin alpha-4 (Homo sapiens), P13612 | 24,000 tested, 0.2% active | inhibition, % at 10 µM (by protocol);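 active means inhibition above 50%; inconclusive means compound itself fluorescent, judged against control cell fluorescence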;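 further: 0% = Mn2+ stimulated cells lacking compound and 100% = ligand binding without Mn2+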
LNCaP diff act: activators of LNCaP prostate cell differentiation, primary screen, flow cytometry side scatter; 4 d; side scatter shift, % at 10 µM; 24,000 tested, 0.56% active;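 active means side scatter shift above 30%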;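 further: androgen-responsive LNCaP prostate cancer cells in charcoal-stripped serum medium; percent of cells past a gate set so DMSO wells show 10% shift; higher shift means more granular cells and more differentiation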
FPR ligand: human FPR ligands by binding competition, primary screen, cell-based, FPRL1 counter-screen, flow cytometry; FPR-expressing cells, fluorescent ligand binding; inhibition, % (concentration not given with the values); 24,000 tested, 0.74% active;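 further: 0% = buffer wells and 100% = receptor blocker peptide wells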
* = called active by the depositor; ? = inconclusive; / = no result given. Unless noted, no stated cut-off is given here; in the data, active means inhibition above about 30%; inconclusive means no clear call, values can overlap the other calls; inactive means below that.

SMILES	VLA-4 allo ag	FPRL1 binder	Autofluor Jurkat	VLA-4 antagonist	LNCaP diff act	FPR ligand
CC1(C)CC(=O)c2cc(OCC(=O)NCCCN3CCN(c4ccccc4F)CC3)ccc2O1	-5.5	-2.3	1.06	7.8	30.0*	3.6
CCN(CC)CCNC(=O)c1cc2c(-c3ccc(Cl)cc3)nn(C)c2s1	?	-6.6	1.16	?	40.0*	-1.8
O=C(Cn1c(=O)oc2ccccc21)N1CCN(c2ccccc2)CC1	?	4.1	2.53*	?	11.0	21.8
CC1=C(C)C(=O)NC(Nc2nc(C)c3cc(C)cc(C)c3n2)N1 (centres undefined)	-4.0	-1.5	1.06	-11.5	4.0	-1.9
COc1cc(NS(=O)(=O)c2ccc(Br)s2)cc(OC)c1	?	?	4.46*	?	3.0	-39.3
CCOC(=O)N1CCC(NS(=O)(=O)c2cc3c(cc2Cl)NC(=O)CO3)CC1	?	-8.1	5.09*	?	2.0	-18.8
CCn1c(CCNC(=O)c2cccs2)nnc1SCC(=O)c1ccc(OC)cc1	4.5	0.2	1.08	-18.0	3.0	-5.4
COc1ccccc1CNC(=O)C1CCN(Cc2nc(-c3ccc(Cl)cc3)oc2C)CC1	?	-3.9	1.29	?	32.0*	1.5
Cc1cccn2c(=O)c3cc(C(=O)NC(C)c4ccccc4)c(=N)n(CCCn4ccnc4)c3nc12 (centres undefined)	-7.0	5.3	1.17	20.0	37.0*	-5.5
CCOc1ccc(NC(=O)c2oc3ccccc3c2NC(=O)C2CC2)cc1	-7.0	-4.3	1.3	4.0	16.0	-1.7
Cc1nc2ccccc2c2oc(C(=O)N3CCc4ccccc43)cc12	-7.0	25.6	1.05	-7.0	3.0	38.4*
CCOc1ccc(-n2cc(C(=O)N3CCCCCC3)c3cc(OC)c(OC)cc3c2=O)cc1	3.0	-2.0	1.02	9.0	8.0	0.0
COCCCn1c(=N)c(C(N)=S)cc2c(=O)n3cccc(C)c3nc21	?	0.2	1.6	?	10.0	-4.1
COc1ccc(S(=O)(=O)Nc2cc(C(=O)NCCC(C)C)ccc2N2CCOCC2)cc1	-3.0	4.5	1.07	20.0	7.0	9.5
C=CCn1c(=O)/c(=C/c2ccc(O)cc2)s/c1=C(/C#N)c1nnc2n1CCCCC2	?	-11.0	3.69*	?	7.0	-14.4
CCOC(=O)c1sc(NC(=O)CCn2nnc3ccccc32)c(C(=O)OCC)c1C	-4.0	2.1	1.22	-4.0	20.0	2.7
CN1CCc2c(sc3c2C(=O)NC(c2cccc(OC(=O)c4cccs4)c2)N3)C1 (centres undefined)	?	-0.1	3.22*	?	7.0	1.9
CCc1ccc(-c2nc(CN3CCC(C(=O)NCCc4ccc(OC)c(OC)c4)CC3)c(C)o2)cc1	?	0.5	1.16	?	32.0*	-0.5
CC(C(=O)Oc1ccc2c(c1)OCO2)N1C(=O)c2ccccc2C1=O (centres undefined)	0.5	-1.1	0.95	-8.5	10.0	6.9
O=C(CCn1c(=O)oc2ccccc21)N1CCN(c2ccccc2F)CC1	0.0	-1.9	1.05	-12.0	6.0	-1.6
COc1ccccc1-n1c(CNC(=O)c2ccco2)nnc1SCC(=O)Nc1ccc(F)cc1	-3.0	3.0	1	-1.0	5.0	47.4*
O=C(Cc1coc(-c2ccc(F)cc2)n1)N1CCOCC1	-8.0	-1.7	1.06	13.0	30.0*	-3.3
CC(C)c1cc(C(=O)Nc2cccc(Cl)c2)no1	0.0	3.1	1.05	7.0	8.0	-1.2
CC(=O)Nc1nc(C)c(-c2csc(Nc3ccc(O)cc3)n2)s1	-28.0	-6.7	1.23	28.0	19.0	-6.4
COc1ccc(Cl)cc1S(=O)(=O)n1ccnc1C(C)C	-7.0	4.6	1.02	-3.0	14.0	2.4
SMILES	VLA-4 allo ag	FPRL1 binder	Autofluor Jurkat	VLA-4 antagonist	LNCaP diff act	FPR ligand
COc1cc(OC)nc(NC(=O)NS(=O)(=O)c2ccc(OC(F)(F)F)cc2)n1	3.0	-3.0	1.06	8.0	8.0	0.5
CCn1c(=O)cc(SCC(=O)NCCCN2CCN(c3ccccc3F)CC2)c2ccccc21	-1.0	7.1	1.14	17.0	49.0*	-13.1
CC(C)c1ccc(OCc2ccc(C(=O)N3CCN(c4ccccn4)CC3)cc2)cc1	-9.0	-1.9	0.97	33.0	2.0	0.1
COc1ccc(Cl)c(N2CCN(CCCNC(=O)Nc3ccc(C)cc3)CC2)c1	-4.5	-1.5	1.12	2.5	40.0*	-5.6
COc1ccccc1Oc1c(C)oc2c(CN(C)C)c(O)ccc2c1=O	/	30.5*	/	/	/	22.4
CC(=O)N1c2ccc(S(=O)(=O)CCC(=O)O)cc2CC1C (centres undefined)	-3.0	-1.4	1.06	61.0*	9.0	6.4
COc1cccc(OCC(=O)Nc2c(C(=O)Nc3ccc(OC)cc3OC)oc3ccccc23)c1	1.0	-6.6	1.12	-10.0	36.0*	-2.3
C=CCn1c(NC(=O)c2ccccc2Cl)c(C#N)c2nc3ccccc3nc21	/	-7.4	/	/	/	4.2
CC1CCc2nn(CC(=O)NCCN3CCCCC3C)cc2C1 (centres undefined)	-0.7	-0.9	0.97	-1.7	8.0	10.6
CC1=C(C(=O)N2CCc3ccccc32)C2(CCC(C)CC2)OC1=O (centres undefined)	?	-25.4	6.03*	?	6.0	-26.5
Cc1noc(C)c1S(=O)(=O)N(CCc1ccccc1)Cc1ccccc1	-4.0	-5.3	1.06	14.0	9.0	-0.9
CCOc1cc2[nH]c(=O)n(CC3CCC(C(=O)NC4CCCCC4)CC3)c(=O)c2cc1OCC (centres undefined)	1.0	-9.3	0.92	9.0	13.0	-1.0
Cc1c2c(n3c(nc4ccccc43)c1C#N)N(Cc1ccccn1)CC2	2.0	15.3	1.08	5.0	/	2.8
N#CC1=C(SCC(=O)c2cc3ccccc3oc2=O)NC(=O)C(C#N)C12CCCC2 (centres undefined)	-35.5	-1.7	1.19	68.0*	14.0	-1.8
CCOc1cccc(/C(O)=C2/C(=O)C(=O)N(CCOC)C2c2ccc(C)o2)c1 (centres undefined)	/	-10.9	/	/	/	50.8*
CCCCN(CC)CCNC(=O)c1cc2c(C)nc3ccccc3c2o1	2.5	-0.7	1.09	-6.5	6.0	-2.8
O=C(CCn1c(=O)sc2ccccc21)NCc1ccc2c(c1)OCO2	0.8	-0.8	0.99	-10.5	7.0	-4.3
O=C(Nc1ccc(Nc2ccccc2)cc1)c1ccc(Br)o1	/	34.2*	/	/	/	17.8
CCn1c(CCC(=O)Nc2nc3c(s2)CCCC3)nc2cc(S(=O)(=O)N(C)C)ccc21	-1.0	-6.4	1.12	-19.5	10.0	-3.8
CCC(C)(C(=O)NC1CCCCC1)N(Cc1ccco1)C(=O)c1ccc2c(c1)OCO2 (centres undefined)	-1.7	-1.3	0.96	-9.3	5.0	6.4
Cc1oc(-c2ccc(Cl)cc2)nc1CN1CCC(C(=O)N2CCc3ccccc3C2)CC1	?	-10.3	1.31	?	11.0	-2.9
